NPC1 prom act – NPC1 promoter activation. AID 485313. Huh7 NPC1 promoter luciferase reporter, 24 h. Potency, µM (titrated, usually from 9.22 µM), for inactives: at the top dose activation, hits mostly activators. actives 2.4% (n = 320,000); further: % of control where 0% means no effect; nearly all actives have a fitted effect of over 60% in size
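Luminescence from an NPC1 promoter-driven luciferase reporter in stably transfected Huh7 cells was measured after 24 h compound treatment at 37 °C, followed by 10 min ambient incubation with luciferase detection reagent.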
SMN2 splice enh – SMN2 splice variant enhancement. HEK293 SMN2-luciferase splicing reporter, luminescence, 30-36 h. Potency, µM (doses to about 46.1 µM), without a hit: at the top dose activity change, positive = activation, actives largely listed as activators. actives 2.8% (n = 210,000). AID 1458; further: % of control where 0% means no effect; nearly all actives have a fitted effect of over 55% in size
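HEK293 cells carry an SMN2 minigene-luciferase reporter in which exon 7 inclusion puts luciferase in frame. Cells were seeded at 2000 cells/well, attached for 10-12 hours, then exposed to compounds for 30-36 hours at 37C before ONE-Glo luminescence.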
ELG1 repair inh – blocks ELG1-dependent DNA repair in HEK293T cells | actives 2.3% (n = 330,000) | HEK293T ELG1-luciferase reporter, luminescence, 16 h; DNA damage induced by 5-fluorouridine | Potency, µM (doses to about 46.1 µM), without a hit: at the top dose activity change, negative = inhibition, usual class: inhibitors; further: on the % scale 0 is the no-effect control and ±100 the full control effect; nearly all actives have a fitted effect of over 55% in size
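Quantitative HTS, concentration-response format. 2,000 cells/well co-treated with 5-fluorouridine and compound, 16 hr in 5% CO2 at 37 °C; ONE-Glo luminescence read after 30 min.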
Rab9 prom act – activates the Rab9 promoter; Huh7 Rab9 promoter-luciferase reporter, luminescence, 24 h; Potency, µM (doses to about 9.22 µM), inactives show at the top dose activation, negative = inhibition, actives largely listed as activators; actives 2.8% (n = 320,000); AID 485297; further: % of control where 0% means no effect; nearly all actives have a fitted effect of over 60% in size
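Steps: seed 1500 Huh7 Rab9-luc cells per well, rest 2 h at 37 °C; add compound in DMSO; incubate 24 h; add luciferase reagent, 10 min ambient; read luminescence.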
ELG1 genotoxic – induces genotoxicity in HEK293T cells with luciferase-tagged ELG1; HEK293T ELG1-luciferase reporter, luminescence, 16 h; Potency, µM (highest dose often 46 µM), without a hit: at the top dose activity change, positive = activation, actives largely listed as activators; actives 1.3% (n = 330,000); AID 504466; further: % of control where 0% means no effect; nearly all actives have a fitted effect of over 60% in size
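Screening used a luciferase reporter fused to human ELG1 in HEK293T cells. Luminescence was read on a CCD plate imager after 16 hr exposure and 30 min ONE-Glo incubation.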
FLuc modulator – firefly luciferase modulation, counter-screen for miR-21 project; Potency, µM (doses to about 57.5 µM), for inactives: at the highest dose activity change, negative = inhibition, usual class: inhibitors; P08659; actives 6.9% (n = 360,000); AID 588342; purified FLuc, Km substrates, luminescence inhibition;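 further: plate controls were vehicle for no effect and reference inhibitor for full effect; nearly all actives have a fitted effect of over 55% in size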
Target sequence (P08659 whole entry, looked up): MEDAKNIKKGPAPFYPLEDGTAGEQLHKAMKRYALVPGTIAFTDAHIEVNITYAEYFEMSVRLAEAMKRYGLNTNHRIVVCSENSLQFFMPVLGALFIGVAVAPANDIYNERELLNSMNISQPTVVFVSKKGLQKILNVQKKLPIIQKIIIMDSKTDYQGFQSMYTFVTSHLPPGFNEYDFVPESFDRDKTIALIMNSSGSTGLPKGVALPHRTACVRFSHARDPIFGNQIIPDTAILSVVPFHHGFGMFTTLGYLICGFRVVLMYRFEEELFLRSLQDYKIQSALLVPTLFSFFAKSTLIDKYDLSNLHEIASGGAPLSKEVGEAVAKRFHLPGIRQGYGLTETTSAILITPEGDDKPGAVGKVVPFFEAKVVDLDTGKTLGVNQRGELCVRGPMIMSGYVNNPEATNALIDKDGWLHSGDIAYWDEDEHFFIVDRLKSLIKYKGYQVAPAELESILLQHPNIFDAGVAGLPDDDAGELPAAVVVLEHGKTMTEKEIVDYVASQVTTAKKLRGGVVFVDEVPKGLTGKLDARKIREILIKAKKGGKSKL
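Biochemical qHTS of compounds, final roughly 60 µM downward over six points, against 10 nM purified firefly luciferase using Km concentrations of substrates (10 uM D-luciferin, 10 uM ATP) in Tris acetate pH 7.5 buffer; luminescence output.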
Active calls of the source: *; ? = inconclusive; / = not tested or not shown; [ ] = remark or other dose. Sampled rows, rich in hits. Any-hit rate of the full collection: about 9.4%. The call rests on the fitted dose curve; in most records, active means well fitted curve in the direction sought with a large enough effect; inconclusive means small, poorly fitted or top-dose-only effect, or another doubt; inactive means no such curve, though single readings can be large; an effect the other way counts as inactive or inconclusive. Potency means the concentration at half of the fitted maximal effect.

SMILES | NPC1 prom act | SMN2 splice enh | ELG1 repair inh | Rab9 prom act | ELG1 genotoxic | FLuc modulator
Cc1cccc(-c2nc(C#N)c(N3CCCCC3)o2)c1 | ? | / | ? | ? | ? | 13µM*
O=C(NCc1ccccc1)c1c[nH]c2ccc(S(=O)(=O)Nc3ccc4c(c3)OCCO4)cc2c1=O | 6% | -11% | -28% | -7% | 1% | 1%
Cc1cccc(Cl)c1NC[C@H](O)CN1CCN(C)CC1 | / | -7%[9.22 µM] | / | / | / | /
CCOC(=O)c1sc(Nc2ccc(Br)cc2)nc1C | 16% | / | ? | 17% | 8% | 19µM*
CC(=O)Nc1ccc(-c2csc(Nc3ccc(Cl)cn3)n2)cc1 | -3% | -42% | ? | -4% | -4% | -20%
COc1cc(C(=O)Nc2nc3c(s2)Cc2c(Br)ccc(OC)c2-3)cc(OC)c1OC | / | 1% | / | / | / | -7%
COc1ccc(NC(=O)c2cccnc2Nc2ccc(OC)cc2)cc1 | -5% | -4% | ? | 7% | -2% | ?
COc1cc(OC)cc(C(=O)N2CC(=O)Nc3ccc(Cl)cc3C2c2ccccc2)c1 (configuration not stated) | / | -12% | / | / | / | -1%
CCCn1c(-c2ccc(F)cc2)nc2c(NCCN(CC)CC)nc(C)nc21 | / | -2% | / | / | / | /
Nc1ccc(C(=O)Nc2nc3ccccc3s2)cc1 | 0.63µM* | 1.6µM* | ? | 0.4µM* | 0.52µM* | 0.38µM*
CCCOc1ccc(C(=O)Nc2ccc3c(c2)OCCO3)cc1 | 0.35µM* | / | ? | 0.56µM* | 2.9µM* | 1.2µM*
CCOC(=O)c1cc2c(=O)n3ccccc3nc2n(CCCOC)c1=NC(=O)c1c(-c2ccccc2Cl)noc1C | / | 1% | / | / | / | -3%
COc1ccc(-c2cc(CCCC(=O)NCCc3ccccc3)no2)cc1 | ? | / | ? | ? | 6% | 7.6µM*
C[Si](C)(c1ccc(C(=O)O)cc1)c1ccc(C(=O)O)cc1 | / | -8%[9.22 µM] | / | / | / | /
COc1ccc(-n2nnnc2CNC(=O)C(=O)c2c(C)[nH]c3ccccc23)cc1 | -5% | / | 1% | -2% | 0% | 4%
Cc1ccc(-c2cc3c(N4CCN(c5cc(C)ccc5C)CC4)nccn3n2)cc1 | / | 3% | / | / | / | -10%
Cc1cc(C)cc(NC(=O)c2c(C)oc3nc(C)nc(N4CCCC4)c23)c1 | / | / | / | / | / | 15%
CC(=O)c1ccc(OCc2cc(C(=O)N3CCOCC3)no2)cc1 | ? | / | ? | ? | ? | 17µM*
COc1ccc(/C=C2\SC(=S)N(Cc3cccnc3)C2=O)cc1C | 2% | -18% | ? | 1% | 4% | 5.4µM*
Cc1cccc(C)c1NC(=O)c1oc2ccc3c(c2c1C)C(=O)CC(C)(C)O3 | / | / | / | / | / | -13%
O=C(O)CN1C(=O)C(=O)N(Cc2ccc(Cl)c(Cl)c2)C1=O | -3% | / | 6% | 0% | 1% | 1%
C=CCOc1cccc(C(=O)/C=C2/C(=O)Nc3ccccc32)c1 | -6% | / | 15% | -4% | 18% | 7.6µM*
CCOC(=O)c1c(C)[nH]c(C(=O)COC(=O)c2oc3ccccc3c2C)c1C | 4% | -10% | 4% | -2% | 3% | 2%
Cc1cc(NC(=O)c2cccs2)n(-c2nc3ccccc3[nH]2)n1 | -3% | -76% | -12% | -4% | 0% | -1%
O=C(Nc1ccc2c(c1)CCCN2C(=O)c1cccs1)c1cccc(C(F)(F)F)c1 | / | / | / | / | / | -3%
SMILES | NPC1 prom act | SMN2 splice enh | ELG1 repair inh | Rab9 prom act | ELG1 genotoxic | FLuc modulator
COC(=O)c1ccc(C#Cc2ccccc2)o1 | 19% | / | ? | 17% | 14% | 17µM*
COc1ccc(N2Cc3ccc(OC)c(OC)c3C2=O)cc1 | 2µM* | / | ? | ? | 10µM* | 4.8µM*
CCC1CN(C(=O)C2CCN(S(=O)(=O)c3c(C)noc3/C=C/c3ccccc3F)CC2)c2cc(Cl)ccc2O1 (configuration not stated) | / | / | / | / | / | -2%
CN(c1ccccc1)S(=O)(=O)c1cccc(C(=O)Nc2ccc3c(c2)CCC3)c1 | 7% | -20%[1.84 µM] | 15µM* | 0% | -7% | -15%
Cc1ccc(Cn2cccc(NC(=O)NC3CCCCC3)c2=O)cc1 | 1% | -50% | 7% | -4% | -5% | 17µM*
O=C(O)C(=O)/C(=C\c1ccc([N+](=O)[O-])cc1)c1ccc2ccccc2n1 | 9% | 13µM* | ? | ? | 20% | ?
Cc1cc2nc(C)c3c(n2n1)CCC3 | -4% | -1% | 18% | -2% | 6% | -4%
COc1ccccc1NC(=O)c1ccc2nc(C)sc2c1 | 4µM* | / | ? | ? | 7% | ?
Fc1ccc(-n2cc(-c3ccccc3)[n+]3c2SCC3)cc1 | -8% | -15% | -23% | -16% | -11% | -2%
CCc1ccc(-c2nc(-c3ccncc3)no2)cc1 | 0.35µM* | 7.9µM* | ? | ? | 0.73µM* | 0.67µM*
Cc1ccc(C(C)C)c(OCC(=O)NCC2(N(C)C)CCCCC2)c1 | / | / | / | / | / | 0%
CCc1ccc(S(=O)(=O)NCc2ccc3c(c2)CCN3C(=O)c2ccc(C)cc2)cc1 | / | / | / | / | / | -8%
COc1ccc(Cl)cc1NC(=O)COC(=O)/C=C/c1c(C)nn(C2CCS(=O)(=O)C2)c1Cl (configuration not stated) | -4% | / | 13µM* | -21% | -7% | -8%
COc1ccc(OC)c(-c2cc(C(=O)Nc3cc(C)n(Cc4ccc(Cl)cc4)n3)no2)c1 | -9% | -29% | 21µM* | -12% | -9% | 5%
Cc1cc(N)c2cc(NC(=O)/C=C/c3ccccc3Cl)ccc2n1 | -8% | / | ? | -20% | 5% | 13µM*
COc1cccc(C(=O)Nc2ccccc2F)c1 | 21% | 11µM* | ? | ? | ? | ?
CC12CN3CC(c4ccccc4)(CN(C1)C3c1ccc(Cl)cc1)C2=O (configuration not stated) | / | 5% | / | / | / | 4%
O=C(O)C1(C(=O)O)CCN(S(=O)(=O)c2ccccc2)CC1 | / | -2%[9.22 µM] | / | / | / | /
C=C(C)Cc1c(C)c(C#N)c2[nH]c3ccccc3n2c1=O | -3% | / | 21µM* | 3% | -7% | -5%
COc1cccc(CNc2ccc(Br)cn2)c1O | 1µM* | 14µM* | ? | 2.8µM* | ? | 1.5µM*
CC(C)C[C@@H](CC(=O)N[C@H](CC(=O)N[C@@H]1CCCC[C@H]1C(=O)N[C@H](CC(=O)N[C@@H](CCC(=O)O)CC(=O)O)Cc1c[nH]c2ccccc12)C(C)C)NC(=O)[C@@H]1CCCC[C@H]1N | / | 20% | / | / | / | /

Bioassay records deposited in PubChem BioAssay by National Center for Advancing Translational Sciences (NCATS).
